Measurements as given in the supplement of paper PMC11732987, “Enantioselective OTUD7B fragment discovery through chemoproteomics screening and high-throughput optimisation” (Communications Chemistry, 2025).

Tests used:
Assay in all cases: log2 ratio of Biotin-Ahx-Ub-VS probe labelling (fragment/DMSO); higher = less target engagement (more negative = stronger competition), active = hit call of the paper (q ≤ 0.05, log2 ratio ≤ -1)
Conditions in all cases: compound concentration: 200 uM; treatment time: 3 h
USP42 = target: T1, USP42 (UniProt Q9H9J4)
T1 sequence (whole entry): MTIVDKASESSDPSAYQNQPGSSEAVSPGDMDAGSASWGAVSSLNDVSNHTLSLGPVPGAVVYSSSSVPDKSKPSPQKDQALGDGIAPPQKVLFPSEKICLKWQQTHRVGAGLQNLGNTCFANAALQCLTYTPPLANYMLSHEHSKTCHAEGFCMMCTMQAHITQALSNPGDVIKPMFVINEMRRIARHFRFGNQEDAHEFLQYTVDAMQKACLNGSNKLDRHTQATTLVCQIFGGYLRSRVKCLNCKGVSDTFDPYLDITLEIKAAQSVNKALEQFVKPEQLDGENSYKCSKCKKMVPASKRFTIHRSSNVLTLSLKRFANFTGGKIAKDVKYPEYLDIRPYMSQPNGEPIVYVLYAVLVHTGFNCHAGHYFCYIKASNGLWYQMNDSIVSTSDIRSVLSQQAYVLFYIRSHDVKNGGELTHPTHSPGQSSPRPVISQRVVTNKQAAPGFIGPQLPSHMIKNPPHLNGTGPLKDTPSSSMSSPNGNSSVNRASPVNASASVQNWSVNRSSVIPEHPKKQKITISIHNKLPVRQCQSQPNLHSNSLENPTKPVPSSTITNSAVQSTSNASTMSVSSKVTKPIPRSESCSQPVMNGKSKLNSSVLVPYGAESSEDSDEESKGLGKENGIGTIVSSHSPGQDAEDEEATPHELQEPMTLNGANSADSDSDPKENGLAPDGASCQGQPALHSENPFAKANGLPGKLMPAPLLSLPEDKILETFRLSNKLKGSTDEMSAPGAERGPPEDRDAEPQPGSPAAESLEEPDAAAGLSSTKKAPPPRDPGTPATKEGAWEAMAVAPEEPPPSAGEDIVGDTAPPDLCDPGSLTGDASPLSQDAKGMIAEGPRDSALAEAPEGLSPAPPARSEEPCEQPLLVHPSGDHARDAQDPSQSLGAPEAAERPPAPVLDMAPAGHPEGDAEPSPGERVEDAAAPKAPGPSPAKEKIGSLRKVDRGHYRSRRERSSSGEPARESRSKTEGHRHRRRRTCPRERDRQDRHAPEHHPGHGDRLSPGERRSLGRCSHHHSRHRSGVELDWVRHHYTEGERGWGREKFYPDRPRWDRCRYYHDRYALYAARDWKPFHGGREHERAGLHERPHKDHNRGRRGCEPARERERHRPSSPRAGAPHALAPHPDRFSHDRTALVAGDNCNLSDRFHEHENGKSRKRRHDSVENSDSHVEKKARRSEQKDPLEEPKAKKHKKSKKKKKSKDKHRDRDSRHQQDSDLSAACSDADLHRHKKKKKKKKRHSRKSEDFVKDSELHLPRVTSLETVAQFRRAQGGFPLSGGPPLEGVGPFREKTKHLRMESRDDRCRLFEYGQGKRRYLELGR
In short: (§1)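 Labelled DUBs from HEK293T lysate were NeutrAvidin-enriched, digested with LysC and trypsin, and run by diaPASEF LC-MS/MS. Before that, each 495 µg sample in Tris/CHAPS/IGEPAL buffer with protease inhibitors was treated in triplicate with fragment at 200 µM or vehicle for 3 h, then with Biotin-Ahx-Ub-VS at 0.5 µM final for 1 h. Values are average log2 ratios of fragment over vehicle by unpaired t-test, based on global-median-normalised Spectronaut label-free quantities from proteins with ≥2 unique peptides.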

USP46 = USP46 (UniProt P62068)
Sequence of USP46 (P62068 whole entry): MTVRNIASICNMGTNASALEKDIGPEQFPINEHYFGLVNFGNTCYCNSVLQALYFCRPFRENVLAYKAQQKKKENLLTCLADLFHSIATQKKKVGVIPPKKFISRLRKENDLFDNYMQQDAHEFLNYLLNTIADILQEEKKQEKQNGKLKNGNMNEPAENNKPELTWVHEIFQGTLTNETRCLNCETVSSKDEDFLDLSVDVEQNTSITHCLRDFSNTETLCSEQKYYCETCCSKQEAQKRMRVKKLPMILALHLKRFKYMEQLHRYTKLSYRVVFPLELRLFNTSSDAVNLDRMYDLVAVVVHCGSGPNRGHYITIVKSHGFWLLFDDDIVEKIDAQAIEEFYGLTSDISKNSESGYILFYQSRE
In short: as §1

USP47 = target: T2, USP47 (UniProt Q96K76)
T2 sequence (whole entry): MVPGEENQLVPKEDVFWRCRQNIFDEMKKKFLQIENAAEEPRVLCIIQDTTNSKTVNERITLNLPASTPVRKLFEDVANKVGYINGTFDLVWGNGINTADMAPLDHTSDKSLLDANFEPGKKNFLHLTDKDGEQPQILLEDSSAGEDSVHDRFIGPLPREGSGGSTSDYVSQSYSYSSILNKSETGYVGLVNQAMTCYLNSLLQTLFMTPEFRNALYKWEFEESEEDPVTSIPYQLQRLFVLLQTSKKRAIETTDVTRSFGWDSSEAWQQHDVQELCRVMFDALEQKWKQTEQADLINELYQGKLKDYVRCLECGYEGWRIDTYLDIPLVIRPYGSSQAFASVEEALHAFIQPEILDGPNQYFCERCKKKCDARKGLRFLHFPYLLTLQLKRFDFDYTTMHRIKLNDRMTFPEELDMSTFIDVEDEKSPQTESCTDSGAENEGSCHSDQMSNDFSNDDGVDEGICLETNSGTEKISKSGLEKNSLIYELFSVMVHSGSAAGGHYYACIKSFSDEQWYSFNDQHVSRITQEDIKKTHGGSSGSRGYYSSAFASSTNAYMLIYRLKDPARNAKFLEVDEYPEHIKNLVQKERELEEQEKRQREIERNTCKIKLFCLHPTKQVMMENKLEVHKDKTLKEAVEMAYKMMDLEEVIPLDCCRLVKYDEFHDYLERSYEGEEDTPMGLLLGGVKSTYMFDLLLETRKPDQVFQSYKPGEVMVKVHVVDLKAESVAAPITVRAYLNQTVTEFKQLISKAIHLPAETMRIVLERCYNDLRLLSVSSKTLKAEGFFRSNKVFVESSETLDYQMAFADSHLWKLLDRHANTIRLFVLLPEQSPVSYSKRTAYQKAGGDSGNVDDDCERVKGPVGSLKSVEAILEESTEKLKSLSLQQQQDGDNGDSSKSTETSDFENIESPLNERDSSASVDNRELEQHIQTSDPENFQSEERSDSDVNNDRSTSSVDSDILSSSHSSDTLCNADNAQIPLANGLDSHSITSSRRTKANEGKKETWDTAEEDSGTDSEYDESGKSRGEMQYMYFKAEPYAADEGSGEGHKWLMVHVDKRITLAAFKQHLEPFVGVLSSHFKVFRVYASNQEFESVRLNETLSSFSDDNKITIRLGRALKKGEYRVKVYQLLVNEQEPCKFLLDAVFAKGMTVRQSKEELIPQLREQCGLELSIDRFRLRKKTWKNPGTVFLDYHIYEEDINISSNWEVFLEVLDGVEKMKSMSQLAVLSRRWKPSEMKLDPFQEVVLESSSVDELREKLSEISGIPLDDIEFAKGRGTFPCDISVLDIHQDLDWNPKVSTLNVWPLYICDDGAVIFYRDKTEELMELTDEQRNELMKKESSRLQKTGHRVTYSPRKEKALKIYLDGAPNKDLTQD
In short: as §1

USP48 = target: T3, USP48 (UniProt Q86UV5)
T3 sequence (whole entry): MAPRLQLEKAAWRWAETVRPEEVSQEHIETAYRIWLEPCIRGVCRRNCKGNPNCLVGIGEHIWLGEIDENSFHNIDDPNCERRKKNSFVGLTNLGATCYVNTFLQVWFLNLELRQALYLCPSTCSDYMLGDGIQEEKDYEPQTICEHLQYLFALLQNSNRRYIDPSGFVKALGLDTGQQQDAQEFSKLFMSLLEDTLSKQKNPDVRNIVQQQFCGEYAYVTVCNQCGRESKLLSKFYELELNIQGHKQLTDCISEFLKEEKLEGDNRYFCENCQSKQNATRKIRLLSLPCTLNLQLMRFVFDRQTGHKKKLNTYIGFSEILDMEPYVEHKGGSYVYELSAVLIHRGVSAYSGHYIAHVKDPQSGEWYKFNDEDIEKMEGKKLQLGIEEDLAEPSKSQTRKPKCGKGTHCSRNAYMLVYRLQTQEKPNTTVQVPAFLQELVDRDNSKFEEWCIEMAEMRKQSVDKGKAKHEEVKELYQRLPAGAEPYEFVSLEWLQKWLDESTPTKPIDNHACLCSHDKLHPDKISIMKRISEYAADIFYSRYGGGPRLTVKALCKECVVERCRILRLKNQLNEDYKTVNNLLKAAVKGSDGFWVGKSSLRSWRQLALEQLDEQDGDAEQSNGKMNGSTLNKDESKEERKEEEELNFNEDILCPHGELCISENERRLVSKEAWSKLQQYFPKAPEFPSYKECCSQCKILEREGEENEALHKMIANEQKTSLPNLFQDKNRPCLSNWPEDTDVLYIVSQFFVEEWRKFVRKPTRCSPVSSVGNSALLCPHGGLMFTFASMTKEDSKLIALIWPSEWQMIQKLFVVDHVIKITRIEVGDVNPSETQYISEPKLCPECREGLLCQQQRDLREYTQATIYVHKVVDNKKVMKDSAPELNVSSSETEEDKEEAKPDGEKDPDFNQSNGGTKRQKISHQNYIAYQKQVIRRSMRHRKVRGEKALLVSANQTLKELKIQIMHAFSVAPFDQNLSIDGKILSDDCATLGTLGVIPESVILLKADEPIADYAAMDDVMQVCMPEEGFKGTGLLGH
In short: as §1

USP5 = target: T4, USP5 (UniProt P45974)
T4 sequence (whole entry): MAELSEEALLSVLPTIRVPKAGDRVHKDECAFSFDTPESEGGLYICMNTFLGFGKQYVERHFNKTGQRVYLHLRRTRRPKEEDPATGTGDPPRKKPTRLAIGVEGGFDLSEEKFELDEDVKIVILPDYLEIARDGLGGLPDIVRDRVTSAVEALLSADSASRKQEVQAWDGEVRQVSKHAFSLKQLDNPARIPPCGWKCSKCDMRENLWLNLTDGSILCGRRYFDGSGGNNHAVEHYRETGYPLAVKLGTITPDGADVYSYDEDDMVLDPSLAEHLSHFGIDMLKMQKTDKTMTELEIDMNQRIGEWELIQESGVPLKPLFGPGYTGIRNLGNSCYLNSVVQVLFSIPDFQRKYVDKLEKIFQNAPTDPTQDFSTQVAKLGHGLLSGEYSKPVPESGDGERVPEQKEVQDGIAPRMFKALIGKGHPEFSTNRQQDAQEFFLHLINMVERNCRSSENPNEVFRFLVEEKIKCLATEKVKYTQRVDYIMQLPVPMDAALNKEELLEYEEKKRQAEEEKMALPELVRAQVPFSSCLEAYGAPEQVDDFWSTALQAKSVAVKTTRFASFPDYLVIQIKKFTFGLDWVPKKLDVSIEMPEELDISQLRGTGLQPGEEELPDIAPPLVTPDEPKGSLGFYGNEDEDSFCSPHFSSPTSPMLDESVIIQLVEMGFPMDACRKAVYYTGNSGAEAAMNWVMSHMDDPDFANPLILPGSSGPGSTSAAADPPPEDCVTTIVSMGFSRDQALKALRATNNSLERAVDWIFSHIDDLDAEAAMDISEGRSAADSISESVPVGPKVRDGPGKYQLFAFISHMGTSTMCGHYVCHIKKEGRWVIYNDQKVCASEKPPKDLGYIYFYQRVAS
In short: as §1

USP54 = USP54 (UniProt Q70EL1)
Sequence of USP54 (Q70EL1 whole entry): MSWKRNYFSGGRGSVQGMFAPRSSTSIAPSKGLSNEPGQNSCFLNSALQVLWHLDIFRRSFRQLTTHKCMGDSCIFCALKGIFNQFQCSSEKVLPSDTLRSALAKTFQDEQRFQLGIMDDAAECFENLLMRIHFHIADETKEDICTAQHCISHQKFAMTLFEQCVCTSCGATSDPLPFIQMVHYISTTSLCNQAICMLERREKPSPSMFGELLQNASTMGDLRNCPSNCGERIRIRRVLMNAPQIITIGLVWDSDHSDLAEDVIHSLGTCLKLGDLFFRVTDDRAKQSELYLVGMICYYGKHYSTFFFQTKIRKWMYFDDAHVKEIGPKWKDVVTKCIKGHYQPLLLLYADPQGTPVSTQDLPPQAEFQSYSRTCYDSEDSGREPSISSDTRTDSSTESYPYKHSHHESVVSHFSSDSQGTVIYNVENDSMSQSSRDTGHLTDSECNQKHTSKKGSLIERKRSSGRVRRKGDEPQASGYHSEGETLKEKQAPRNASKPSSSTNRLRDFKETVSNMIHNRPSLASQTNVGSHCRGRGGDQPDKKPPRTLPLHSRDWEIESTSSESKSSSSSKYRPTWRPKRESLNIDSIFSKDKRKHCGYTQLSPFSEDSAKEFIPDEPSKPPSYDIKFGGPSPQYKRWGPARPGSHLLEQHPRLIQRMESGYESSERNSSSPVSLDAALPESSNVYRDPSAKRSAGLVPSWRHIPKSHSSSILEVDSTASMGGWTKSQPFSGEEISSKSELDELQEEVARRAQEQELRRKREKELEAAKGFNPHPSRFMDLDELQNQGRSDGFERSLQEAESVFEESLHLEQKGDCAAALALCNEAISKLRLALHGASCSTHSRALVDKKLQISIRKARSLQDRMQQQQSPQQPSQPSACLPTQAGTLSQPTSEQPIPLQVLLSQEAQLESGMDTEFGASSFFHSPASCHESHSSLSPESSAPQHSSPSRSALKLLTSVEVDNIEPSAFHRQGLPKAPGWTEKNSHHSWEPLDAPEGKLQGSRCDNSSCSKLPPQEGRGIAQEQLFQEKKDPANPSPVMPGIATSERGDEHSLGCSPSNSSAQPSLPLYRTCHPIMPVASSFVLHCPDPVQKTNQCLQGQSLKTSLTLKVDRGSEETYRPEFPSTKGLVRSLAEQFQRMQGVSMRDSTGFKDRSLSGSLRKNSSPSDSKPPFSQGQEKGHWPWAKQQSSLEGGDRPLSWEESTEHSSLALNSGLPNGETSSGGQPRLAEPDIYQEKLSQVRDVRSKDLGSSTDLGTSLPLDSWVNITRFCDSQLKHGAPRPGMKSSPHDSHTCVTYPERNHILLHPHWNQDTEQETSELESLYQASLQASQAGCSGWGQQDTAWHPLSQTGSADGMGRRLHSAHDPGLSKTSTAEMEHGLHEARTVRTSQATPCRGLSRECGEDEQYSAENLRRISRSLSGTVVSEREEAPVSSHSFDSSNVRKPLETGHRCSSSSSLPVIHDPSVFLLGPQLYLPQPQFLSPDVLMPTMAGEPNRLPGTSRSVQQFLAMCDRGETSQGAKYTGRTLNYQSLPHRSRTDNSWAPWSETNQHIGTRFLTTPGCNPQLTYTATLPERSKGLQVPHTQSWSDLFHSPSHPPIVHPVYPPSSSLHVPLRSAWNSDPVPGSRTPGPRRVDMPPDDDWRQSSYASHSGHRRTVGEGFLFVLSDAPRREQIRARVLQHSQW
In short: as §1

USP7 = USP7 (UniProt Q93009)
Sequence of USP7 (Q93009 whole entry, looked up): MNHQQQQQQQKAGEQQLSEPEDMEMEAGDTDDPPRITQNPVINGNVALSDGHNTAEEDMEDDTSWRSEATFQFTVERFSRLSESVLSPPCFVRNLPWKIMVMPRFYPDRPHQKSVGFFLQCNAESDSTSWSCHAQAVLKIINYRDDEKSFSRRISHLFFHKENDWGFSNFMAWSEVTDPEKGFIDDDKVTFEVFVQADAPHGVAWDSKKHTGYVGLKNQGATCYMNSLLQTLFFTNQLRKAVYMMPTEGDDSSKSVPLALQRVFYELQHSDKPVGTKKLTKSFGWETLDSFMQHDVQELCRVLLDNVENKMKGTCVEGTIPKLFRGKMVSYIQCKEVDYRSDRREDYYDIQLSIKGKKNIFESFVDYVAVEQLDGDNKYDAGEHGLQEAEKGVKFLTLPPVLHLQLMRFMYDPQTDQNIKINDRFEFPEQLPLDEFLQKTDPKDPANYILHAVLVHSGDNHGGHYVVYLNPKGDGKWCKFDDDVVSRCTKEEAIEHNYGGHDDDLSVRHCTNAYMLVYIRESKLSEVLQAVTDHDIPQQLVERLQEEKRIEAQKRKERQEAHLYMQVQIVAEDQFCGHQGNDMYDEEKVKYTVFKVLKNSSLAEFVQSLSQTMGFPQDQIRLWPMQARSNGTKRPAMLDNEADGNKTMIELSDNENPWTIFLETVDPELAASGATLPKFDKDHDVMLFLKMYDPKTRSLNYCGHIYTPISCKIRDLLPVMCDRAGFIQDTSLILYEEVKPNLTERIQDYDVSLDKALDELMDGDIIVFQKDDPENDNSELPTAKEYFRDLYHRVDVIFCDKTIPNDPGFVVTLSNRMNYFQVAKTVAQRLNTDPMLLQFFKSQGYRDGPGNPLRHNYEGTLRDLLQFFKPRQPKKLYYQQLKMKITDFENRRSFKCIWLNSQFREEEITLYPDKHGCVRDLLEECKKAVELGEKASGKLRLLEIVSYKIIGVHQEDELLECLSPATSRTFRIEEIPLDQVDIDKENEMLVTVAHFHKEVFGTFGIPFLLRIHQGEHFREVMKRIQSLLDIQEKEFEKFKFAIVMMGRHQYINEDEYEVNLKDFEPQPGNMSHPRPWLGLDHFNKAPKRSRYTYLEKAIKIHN
In short: as §1

USP8 = target: T5, USP8 (UniProt P40818)
T5 sequence (whole entry): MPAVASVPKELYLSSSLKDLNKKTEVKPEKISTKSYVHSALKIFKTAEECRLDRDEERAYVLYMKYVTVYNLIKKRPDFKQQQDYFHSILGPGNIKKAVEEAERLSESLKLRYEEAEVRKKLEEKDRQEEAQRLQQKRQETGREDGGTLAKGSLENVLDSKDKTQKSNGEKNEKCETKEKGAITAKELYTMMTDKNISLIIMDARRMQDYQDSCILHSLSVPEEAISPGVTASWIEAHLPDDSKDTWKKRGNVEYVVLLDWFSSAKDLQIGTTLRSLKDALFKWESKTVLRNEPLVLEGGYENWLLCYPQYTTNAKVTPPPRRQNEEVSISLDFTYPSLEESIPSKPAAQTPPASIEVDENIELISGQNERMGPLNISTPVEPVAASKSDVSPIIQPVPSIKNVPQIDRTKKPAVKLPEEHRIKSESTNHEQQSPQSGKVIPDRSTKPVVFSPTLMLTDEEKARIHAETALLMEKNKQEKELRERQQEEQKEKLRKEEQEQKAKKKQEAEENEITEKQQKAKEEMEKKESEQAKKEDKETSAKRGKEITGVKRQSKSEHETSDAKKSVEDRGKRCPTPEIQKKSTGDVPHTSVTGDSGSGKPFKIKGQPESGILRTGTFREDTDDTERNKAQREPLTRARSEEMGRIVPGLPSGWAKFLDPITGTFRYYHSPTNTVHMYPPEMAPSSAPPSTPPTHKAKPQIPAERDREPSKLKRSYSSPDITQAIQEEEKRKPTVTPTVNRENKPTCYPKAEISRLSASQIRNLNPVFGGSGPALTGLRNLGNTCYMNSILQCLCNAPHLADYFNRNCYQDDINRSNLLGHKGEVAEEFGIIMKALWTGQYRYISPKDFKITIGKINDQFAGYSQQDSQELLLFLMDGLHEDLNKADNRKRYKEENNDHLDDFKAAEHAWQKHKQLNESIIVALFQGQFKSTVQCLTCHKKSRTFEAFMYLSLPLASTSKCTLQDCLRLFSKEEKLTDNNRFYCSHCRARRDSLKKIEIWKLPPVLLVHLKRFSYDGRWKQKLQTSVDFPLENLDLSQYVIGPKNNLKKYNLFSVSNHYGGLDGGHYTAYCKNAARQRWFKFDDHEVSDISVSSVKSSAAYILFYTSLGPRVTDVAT
In short: as §1

USP9X = USP9X (UniProt Q93008)
In short: as §1

UniProt O00487 = target: UniProt O00487
Sequence of UniProt O00487 (O00487 whole entry): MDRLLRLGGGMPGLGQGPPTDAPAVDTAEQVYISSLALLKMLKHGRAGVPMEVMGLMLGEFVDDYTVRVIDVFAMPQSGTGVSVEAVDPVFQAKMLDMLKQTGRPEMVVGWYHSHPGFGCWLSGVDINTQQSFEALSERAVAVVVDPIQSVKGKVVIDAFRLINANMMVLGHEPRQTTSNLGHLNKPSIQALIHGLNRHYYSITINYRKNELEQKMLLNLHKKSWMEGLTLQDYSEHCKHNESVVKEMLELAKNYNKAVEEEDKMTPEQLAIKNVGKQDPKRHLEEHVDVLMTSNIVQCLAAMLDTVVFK
In short: as §1

Measured: log2 ratio of Biotin-Ahx-Ub-VS probe labelling

Cc1ccc(CC(CO)CNC(=O)CCl)cc1 (stereo not given)
inactive: USP42 -0.0167 | USP46 -0.000866 | USP47 -0.102 | USP48 -0.405 | USP5 -0.182 | USP54 0.455 | USP7 -0.381 | USP8 -0.322 | USP9X -0.363 | UniProt O00487 -0.242
